From PubChem BioAssay AID1851 (National Center for Advancing Translational Sciences (NCATS), 2009)
Out of some 16,000 compounds screened, about 5,100 (32%) were called active. Roughly 25% stayed inconclusive and do not appear here. Some of the results follow. Unmarked numbers belong to inactive results. Calls follow the shape of the dose curve; as a rule, active = well fitted curve in the direction sought with a large enough effect; inconclusive = small, poorly fitted or top-dose-only effect, or effect the other way; inactive = no such curve, though single readings can be large or run the other way.
% is scaled to controls: 0 for no effect and ±100 for the full control effect.

The compounds below were run against Cytochrome P450 3A4 (Homo sapiens) (UniProt P08684) (assay: Cytochrome panel assay with activity outcomes). Conditions: recombinant CYP, pro-luciferin dealkylation, luminescence, p450-cyp3a4; series mostly up to 57.1 µM; activity, negative = inhibition: at the top concentration.
Sequence of Cytochrome P450 3A4 (Homo sapiens) (P08684 whole entry, looked up): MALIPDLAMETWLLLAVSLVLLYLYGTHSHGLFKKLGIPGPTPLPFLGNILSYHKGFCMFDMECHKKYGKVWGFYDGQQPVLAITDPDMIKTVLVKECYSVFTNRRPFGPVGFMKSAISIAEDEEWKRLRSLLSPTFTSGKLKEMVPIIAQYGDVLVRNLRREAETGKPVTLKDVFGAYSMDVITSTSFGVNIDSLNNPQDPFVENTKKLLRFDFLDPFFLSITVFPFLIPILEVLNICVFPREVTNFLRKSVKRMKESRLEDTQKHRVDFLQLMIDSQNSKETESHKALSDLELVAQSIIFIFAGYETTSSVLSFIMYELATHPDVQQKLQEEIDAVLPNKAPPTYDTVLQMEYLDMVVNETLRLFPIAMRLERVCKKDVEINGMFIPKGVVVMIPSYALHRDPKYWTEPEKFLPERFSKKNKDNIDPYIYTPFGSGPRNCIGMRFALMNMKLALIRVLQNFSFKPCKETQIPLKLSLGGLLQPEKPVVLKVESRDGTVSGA
With Cc1ccc(Sc2ccc(NC(=O)c3ccc(S(C)(=O)=O)cc3Cl)cc2)cc1 the “activity, negative = inhibition” value was -22.9%. With O=[N+]([O-])c1ccc(-c2cnc(SCc3ccccc3Cl)[nH]2)cc1 the AC50 was 14.1 µM (active). For CSC(=NC#N)N1CCN(c2ccc(Cl)cc2)CC1, the “activity, negative = inhibition” value was 22.3%. In the case of Cc1cc(Cc2cc(Cc3cc(C)cc(C(C)(C)C)c3O)c(C)cc2C)c(O)c(C(C)(C)C)c1, the activity, negative = inhibition is reported as -23.1% [at 11.4 µM]. CCN(CC)CCN1C(=O)c2cccc3cc(N)cc(c23)C1=O was tested, and the activity, negative = inhibition was -14.7% [at 11.4 µM]. In the case of Cc1cccc(-n2nc([N+](=O)[O-])c(=NCc3cccnc3)n2O)c1, the AC50 is reported as 15.8 µM (active). With Cc1c(Cl)c([N+](=O)[O-])nn1CC(=O)Nc1c(C)n(C)n(-c2ccccc2)c1=O the “activity, negative = inhibition” value was -28.3%. For Cc1oc(-c2ccccc2F)nc1CS(=O)(=O)CC(=O)NCCCN(C)C1CCCCC1, the AC50 was 10 µM (active). With CN(C)c1ncnc2ccc(-c3cccc(C#N)c3)cc12 the AC50 was 12.6 µM (active). In the case of Cc1cc(Cc2c(C)c(C)c(Cc3cc(C)cc(C(C)(C)C)c3O)c(C)c2C)c(O)c(C(C)(C)C)c1, the activity, negative = inhibition is reported as 0.196% [at 11.4 µM]. Compound N/N=C1/c2ccccc2N[C@H]1OC(=O)Nc1ccccc1 has an activity, negative = inhibition of -29.3% [at 11.4 µM]. In the case of CSc1nc(Oc2ccc(F)cc2)c2ccccc2n1, the “activity, negative = inhibition” value is reported as 1.87%. CCN1C(=O)[C@H]2[C@H]3[C@H](O)[C@H](O)C/C(=N/NC(=O)OCc4ccccc4)[C@H]3CC[C@@H]2C1=O gave an activity, negative = inhibition of -12.4% [at 11.4 µM]. In the case of CN(C)S(=O)(=O)c1cc([N+](=O)[O-])ccc1N1CCCCCC1, the AC50 is reported as 12.6 µM (active). With CS(=O)(=O)Nc1cccc(-c2cncnc2NCc2ccccc2)c1 the AC50 was 0.631 µM (active). With FC(F)(F)c1ccccc1-c1nc(NCCN2CCOCC2)c2ccccc2n1 the AC50 was 7.94 µM (active). COc1ccc(CC(=O)Nc2cccc(-c3nnc(-c4ccco4)o3)c2)cc1 was tested, and the AC50 was 2 µM (active). In the case of COCCn1c(=O)c(CCc2ccccc2)nc2cnc(Oc3cccc(Cl)c3)nc21, the AC50 is reported as 0.794 µM (active). With CCN1C(=O)[C@H]2[C@H]3[C@H](O)[C@H](O)C/C(=N/OC[C@@H](O)COCc4ccco4)[C@H]3CC[C@@H]2C1=O the activity, negative = inhibition was -17.6% [at 11.4 µM]. With OC[C@@H](O)COc1cccc2ccccc12 the “activity, negative = inhibition” value was -23%. With O=C(O)[C@@H]1[C@@H](C(=O)NCc2ccccn2)[C@@H]2C=C[C@@H]1O2 the “activity, negative = inhibition” value was -5.18% [at 11.4 µM]. In the case of COc1ccc(N2C(=O)CCC(C(=O)Nc3ccccn3)C2c2ccc(OC)c(OC)c2)cc1 (stereo not drawn), the AC50 is reported as 20 µM (active). In the case of COc1ccc(-n2c(CNC(=O)c3cc(OC)c(OC)c(OC)c3)n[nH]c2=S)cc1, the AC50 is reported as 7.94 µM (active). Cc1ccc(NC(=O)NNC(=O)C2CC(c3cccnc3)=NO2)cc1 (stereo not drawn) was tested, and the “activity, negative = inhibition” value was 12.9%. In the case of COc1ccc2[nH]cc(CCNc3ncncc3-c3ccccc3Cl)c2c1, the AC50 is reported as 0.398 µM (active). For CC1CCCC(C)N1CCNC(=O)Cn1nc(-c2ccccc2)ccc1=O (stereo not drawn), the “activity, negative = inhibition” value was -23.7%. COc1ccc(CNc2ccnc(-c3ccccc3OC)n2)c(OC)c1 was tested, and the AC50 was 6.31 µM (active). In the case of CCC(C)(C(=O)NC1CCCC1)N(C(=O)c1ccccn1)c1ccccc1 (stereo not drawn), the AC50 is reported as 5.01 µM (active). With O=[N+]([O-])c1cccnc1N1CCCCC1 the “activity, negative = inhibition” value was -1.84%. For Cc1ncc([N+](=O)[O-])n1CC(C)O (stereo not drawn), the “activity, negative = inhibition” value was 20.5%. In the case of CCCCCCCCCCCCCCCCCC(=O)NC[C@@H](COP(=O)([O-])OCC[N+](C)(C)C)OCC, the AC50 is reported as 31.6 µM (active). With COc1cc(C2SCCCCCCCCCCSC(c3ccc(O)c(OC)c3)SCCCCCCCCCCS2)ccc1O (stereo not drawn) the activity, negative = inhibition was 12.5% [at 11.4 µM]. In the case of O=C(CSc1nc2ccccc2s1)Nc1nccs1, the AC50 is reported as 10 µM (active). In the case of Cn1cccc1C(=O)N1CCC[C@@]2(CCN(Cc3cc(C(F)(F)F)cc(C(F)(F)F)c3)C2)C1, the AC50 is reported as 15.8 µM (active). For O=C(O)CCC(=O)N1CCc2cc(S(=O)(=O)NCc3cccs3)ccc21, the “activity, negative = inhibition” value was -13.1%. Cc1cc2ccccc2c(=O)n1CC(=O)NCC(=O)N1CCCC1 was tested, and the “activity, negative = inhibition” value was -2.71%. COc1ccc(O[C@H]2C=C[C@@H](c3ccccc3)O[C@H]2COC(=O)CC/C(C)=N\O[C@@H](C)CN2CCCCc3nc(C)c(C)cc32)cc1 was tested, and the AC50 was 3.98 µM (active). For COc1ccc(-c2csc(NC(=O)CCn3cnc4ccccc4c3=O)n2)cc1OC, the AC50 was 11.2 µM (active). With CCSc1nnc(-c2ccccc2NC(C)=O)c(=O)[nH]1 the “activity, negative = inhibition” value was 13.7%. In the case of COc1ccc(CSc2nnnn2C)cc1[N+](=O)[O-], the “activity, negative = inhibition” value is reported as -12.3%. In the case of Cc1cccc(N2CC(O)=C(c3nc4ccccc4n3C)C2=N)c1, the AC50 is reported as “inactive”. CCOC(=O)C1CN(S(=O)(=O)c2cccc(C(F)(F)F)c2)c2cc(CC(=O)OC)ccc2O1 (stereo not drawn) was tested, and the AC50 was 5.01 µM (active). CCN(CC)C(=O)CSc1nnc(-c2ccco2)n1N was tested, and the “activity, negative = inhibition” value was -0.344%. For COCCn1c(=O)c(-c2ccccc2)nc2cncnc21, the “activity, negative = inhibition” value was -40%. In the case of CCOC(=O)COc1cc(OCC(=O)OCC)c2c(=O)cc(-c3ccccc3)oc2c1, the AC50 is reported as 20 µM (active). CC(=O)NC1=NN(c2ccccc2)C(=O)C1 was tested, and the “activity, negative = inhibition” value was -7.33%. CCOC(=O)c1[nH]c(C(=O)O)c(CCC(=O)OC)c1C was tested, and the “activity, negative = inhibition” value was 6.89%. With Cc1cc(C)nc(Nc2n[nH]c(-c3cccc4ccccc34)n2)n1 the AC50 was 14.1 µM (active). With COc1cc2c(cc1OC)CN(CC(=O)Nc1ccc3c(c1)OCO3)CC2 the AC50 was 3.55 µM (active). O=C(O)/C=C\C(=O)Nc1cccc2c1-c1ccccc1C2=O showed an activity, negative = inhibition of -10.9% [at 11.4 µM]. In the case of O=C(c1ccco1)N1CCC2(CCCN(Cc3ccncc3)C2)CC1, the AC50 is reported as 5.01 µM (active). CCOc1ccc(N=C2NC(=O)C(CC(=O)O)S2)cc1 (stereo not drawn) was tested, and the “activity, negative = inhibition” value was -1.23%. Cc1ccc2nc(N/N=C/c3ccccc3C#N)nc(-c3ccccc3)c2c1 was tested, and the AC50 was 7.94 µM (active). With CN(C)S(=O)(=O)Oc1cccc(C(=O)Nc2ccc(Cl)c(Cl)c2)c1 the AC50 was 25.1 µM (active). With O=C(CN1C(=O)c2cccc3cccc(c23)C1=O)N1CCCCCC1 the AC50 was 10 µM (active). In the case of O=S(=O)(c1ccccc1)N1CCC2(CC1)CN(c1ncccn1)C2, the AC50 is reported as “inactive”. In the case of CCOc1ccc(/C=C/C(=O)Nc2ccc(OC)cc2[N+](=O)[O-])cc1, the “activity, negative = inhibition” value is reported as -0.704%. With CCc1ccc(N2C(=O)c3ccc4c5c(ccc(c35)C2=O)CC4)cc1 the “activity, negative = inhibition” value was 8.28%. In the case of COc1ccccc1-c1nc(NCCNC(C)=O)c2ccccc2n1, the “activity, negative = inhibition” value is reported as -27.3%. In the case of CCCCC(=O)Nc1ccc(C(=O)NNC(=O)CCc2ccccc2)cc1, the “activity, negative = inhibition” value is reported as -12.2%. In the case of Cc1ccc(S(=O)(=O)CCC(=O)Nc2nc3c(s2)CCCC3)cc1, the AC50 is reported as 8.91 µM (active). For Cc1cc(Cl)ccc1OCCCC(=O)N1CCN(C)CC1, the AC50 was 12.6 µM (active). With O=c1[nH][nH]cc1C=Nc1ccccc1O the activity, negative = inhibition was -5.56% [at 11.4 µM]. For COc1ccc([N+](=O)[O-])cc1NC(=O)CC(C)c1ccccc1 (stereo not drawn), the AC50 was 7.08 µM (active). In the case of Clc1cccc(N/N=C/c2ccc(N3CCOCC3)cc2)c1, the activity, negative = inhibition is reported as -10.2% [at 2.29 µM]. In the case of COc1cc2c(CCNC(C)=O)c[nH]c2cc1Cl, the AC50 is reported as 15.8 µM (active). For O=C(c1ccncc1)N1CCC2(CC1)CCN(c1ccccc1)CC2, the “activity, negative = inhibition” value was -29.2%. In the case of COc1ccc(-c2cc(-c3c(O)c(OC)c4occc4c3OC)[nH]n2)cc1OC, the AC50 is reported as 7.94 µM (active). With O=C(Nc1ccccc1)c1cc(-n2cnnc2)ccc1Cl the “activity, negative = inhibition” value was 14.9%. For NC(=O)C1(N2CCCCC2)CCN(C(=O)c2ccc(-n3cnnn3)cc2)CC1, the “activity, negative = inhibition” value was -3.2%. COCCn1c(=O)c(-c2cccc(C#N)c2)nc2cnc(Oc3ccccc3)nc21 was tested, and the AC50 was 25.1 µM (active). With Cc1noc(C)c1-c1nccc(Nc2ccc(F)cc2)n1 the AC50 was 12.6 µM (active). For CCc1c(O)nc(SCC(=O)NC(C)(C)C)n(-c2ccccc2)c1=O, the activity, negative = inhibition was -1.41% [at 2.29 µM]. Cc1cc(OC(=O)c2cc(F)c(F)cc2Cl)nc(C)n1 was tested, and the “activity, negative = inhibition” value was 3.45%. For O=C(CCCC(=O)OCC(=O)c1ccc(Cl)cc1Cl)Nc1cc(C(F)(F)F)ccc1Cl, the AC50 was 22.4 µM (active). In the case of CC(C)SC(=N)N, the “activity, negative = inhibition” value is reported as -8.48%. In the case of Cc1nc(-c2cccnc2)sc1C(=O)Nc1ccc(Cl)cc1, the AC50 is reported as 14.1 µM (active). CO[C@]1(NC(=O)[C@H](C(=O)O)c2ccc(O)cc2)C(=O)N2C(C(=O)O)=C(CSc3nnnn3C)CO[C@H]21 was tested, and the AC50 was “inactive”. In the case of COc1cccc(Cn2c(=O)c(-c3ccccc3)nc3cnc(N(C)C)nc32)c1, the AC50 is reported as 6.31 µM (active). For O=C(Nc1nnc(SCc2ccc(Cl)cc2Cl)s1)C1COc2ccccc2O1 (stereo not drawn), the AC50 was 4.47 µM (active). CCOC(=O)C1C(=O)NC(C)C1c1ccccc1 (stereo not drawn) gave an activity, negative = inhibition of 1.56% [at 2.29 µM]. O=S(=O)(c1ccccc1)c1cnn2c(C(F)(F)F)cc(-c3ccccc3)nc12 was tested, and the “activity, negative = inhibition” value was 14.2%. With CCCCNC(=O)CCn1c(=S)[nH]c2cc3c(cc2c1=O)OCO3 the AC50 was 3.98 µM (active). O=c1c(-c2ccccc2)nc2cncnc2n1Cc1ccccc1Cl was tested, and the “activity, negative = inhibition” value was -26.7%. With COc1ccc(NC(=O)CCSc2cc(C)c3ccccc3n2)cc1 the AC50 was 3.98 µM (active). For O=C(c1cnccn1)N1CCC[C@@]2(CCN(c3ccccn3)C2)C1, the AC50 was 10 µM (active). O=C(O)c1ccc(NS(=O)(=O)Cc2ccccc2)cc1 showed an activity, negative = inhibition of -11.2% [at 11.4 µM]. For Clc1ccc(-n2nnnc2CN2CCOCC2)cc1, the “activity, negative = inhibition” value was -2.71%. In the case of Cc1cnc(CNc2cc(-c3ccc(C(=O)N(C)C)cc3)ncn2)cn1, the “activity, negative = inhibition” value is reported as -19%. For CC(C)CNC(=O)c1nc(-c2ccccc2)n(-c2ccccc2)n1, the “activity, negative = inhibition” value was -3.69%. Cc1ccc(N(C(=O)c2csnn2)C(C(=O)NC(C)(C)C)c2cccs2)cc1 (stereo not drawn) was tested, and the AC50 was 7.08 µM (active). O=c1cc(CF)[nH]c(=S)[nH]1 gave an activity, negative = inhibition of -8.49% [at 11.4 µM]. In the case of CCCS(=O)(=O)N1CCCC(C(=O)NCCCOCC)C1 (stereo not drawn), the “activity, negative = inhibition” value is reported as -4.59%. In the case of O=C(NCC(c1cccnc1)N1CCOCC1)Nc1ccccc1 (stereo not drawn), the AC50 is reported as 14.1 µM (active). For O=C(Nc1ccc(Br)cc1)C1CCC(=O)N1Cc1ccccc1Cl (stereo not drawn), the activity, negative = inhibition was -3.06% [at 11.4 µM]. CC(C)CN1CC2(CCN(C(=O)c3cccc(F)c3)CC2)C1 was tested, and the “activity, negative = inhibition” value was 8.57%. Clc1ccccc1NN(Cc1ccccn1)c1ccccc1Cl was tested, and the activity, negative = inhibition was -2.68% [at 11.4 µM]. Work on O=C(O)c1ccc(CNCc2ccccc2)cc1 yielded an activity, negative = inhibition of -2.73% [at 11.4 µM].
